Screening results: PubChem BioAssay, The Scripps Research Institute Molecular Screening Center
LEDGF integ inh = blocks HIV-1 LEDGF/p75-dependent DNA integration; inhibition, % at 3.7 µM; 370,000 compounds, 0.64% hits; AID 743269; TR-FRET IN-LEDGF/p75 DNA integration, Eu/Cy5;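 active = inhibition above the screen-wide mean plus 3 SD, cut at about 13% in these data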;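 note: signal is the Cy5 over europium emission ratio at 671 and 618 nm; 0% = plate median of compound wells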
PRMT1 FP inh = PRMT1 (human) inhibition, primary screen; Q99873; recombinant PRMT1, activity-based probe fluorescence polarization; inhibition, % at 2.79 µM; 370,000 compounds, 1.3% hits; AID 652257;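 active = inhibition above about 21% made by adding two undisclosed values, limit read from the data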
rCAG binder = r(CAG) repeat RNA binding; TO-PRO-1 dye displacement fluorescence; inhibition, % at 3 µM; 370,000 compounds, 1.3% hits;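 active = inhibition above the plate cutoff, the mean of all test compounds on that plate plus 3 SD, cut at about 35% in these data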;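 note: 0% = DMSO alone and 100% = 100 µM mitoxantrone as full dye displacement; higher means more dye released from RNA so lower well fluorescence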
ABHD5-PLIN5 inh = blocks binding of human ABHD5 to perilipin-5 | Q00G26+Q8WTS1 | Split G. princeps luciferase complementation, luminescence, 4 h | inhibition, % at 4 µM | 360,000 compounds, 0.78% hits;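 active = inhibition above the mean inhibition across every tested compound plus 3 SD, cut at about 22% in these data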;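 note: 0% = DMSO only wells and the 100% control is not disclosed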
UHRF1 MBD2 ctr = UHRF1 methyl-DNA binding inhibition | Q96T88 | UHRF1 binding to methylated oligo, TR-FRET | inhibition, % at 4.4 µM | 370,000 compounds, 0.75% hits; in the data active = inhibition above about 21%;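 note: UHRF1 SRA domain binding a hemimethylated CpG hairpin DNA probe; 0% = median of test compound wells and 100% = reference inhibitor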
MBD2 inh = blocks human MBD2 binding to methylated DNA | Q9UBB5 | TR-FRET, MBD2 binding to methylated oligonucleotide | inhibition, % at 4.4 µM | 370,000 compounds, 0.31% hits; in the data active = inhibition above about 13%
Numbers without * were called inactive; . = not tested or not shown. Compounds with a hit are over-represented: about 4.1% of the library has one in this group of screens.

SMILES	LEDGF integ inh	PRMT1 FP inh	rCAG binder	ABHD5-PLIN5 inh	UHRF1 MBD2 ctr	MBD2 inh
CCOC(=O)c1ccc(NC(=O)c2cc3ccccc3o2)cc1	1	1	3	-10	26*	3
CCOC(=O)C1(CCOC)CCN(C(=O)c2ccccc2-c2cccc(C)c2)CC1	1	-3	-4	0	23*	4
O=C(COC(=O)/C=C/c1cccc(C(F)(F)F)c1)NCc1ccco1	28*	-4	-4	3	2	6
Cc1[nH]c2ccccc2c1CC(=O)Nc1ccc(Nc2cccnc2)c(-c2ccc(Oc3ccccc3)cc2)c1	2	-2	16	.	-1	-3
CCOc1ccc(C=Nn2c(-c3ccc(F)cc3)n[nH]c2=S)cc1	2	23*	25	.	-2	-6
Oc1ccc(N2CCN(C(c3cccs3)c3nnnn3CCc3ccccc3)CC2)cc1 (configuration not stated)	1	22*	6	4	5	0
CCOC(=O)C1=CCN(S(=O)(=O)c2ccc(Br)cc2)C1c1cccc(F)c1 (configuration not stated)	-2	4	5	.	-2	3
O=C(CC1Nc2cccc3cccc(c23)NC1=O)Nc1ccccc1 (configuration not stated)	7	10	13	0	-8	-6
C#CCOCCOCCOCCNc1nc(N2CCN(C(=O)CCCCCCCCCCNC(=O)Cn3cc(CCCCCN)nn3)CC2)nc(N2CCN(C(=O)CCCCCCCCCCNC(=O)[C@H]([C@@H](C)CC)n3cc(CCCCCN)nn3)CC2)n1	.	.	.	34*	.	.
Cc1ccc(-c2cnc(NC(=O)c3cccc(Br)c3)s2)c(C)c1	-2	3	2	-4	26*	13
O=C(O)CC1NC(=S)N(c2ccccc2)C1=O (configuration not stated)	-1	-1	5	4	0	-2
COc1ccc(S[C@]2(C(=O)N3CCOCC3)CC(=O)N(c3ccccc3)[C@@H]2c2ccc(OC)cc2)cc1	1	6	5	.	-1	2
COc1ccccc1C(=O)NCc1n[nH]c(=S)n1Cc1ccccc1	-3	6	-1	-5	44*	8
Cc1ccc(O)c(NC(=O)CSc2n[nH]c(C)c2[N+](=O)[O-])c1	0	-2	7	-1	33*	2
c1ccc(C2OC3c4cccc5cccc(c45)C3N2c2ccccc2)cc1 (configuration not stated)	4	24*	-33	-14	-16	-9
Cc1cc(O)ccc1N/C=C1\CCCC1=O	5	30*	6	-4	1	-1
CCCC/C=C1/[C@H](c2ccccc2)N(C)C2=N[C@H](c3ccccc3)CC(=O)N21	-4	-1	.	.	0	3
CCN(CC)C(=O)c1oc(=O)c2ccccc2c1-c1ccc(C)cc1	6	-10	2	.	-2	-3
Cc1ccc(NC(=O)NNC(=O)CSC2CCc3ccccc32)c(C)c1 (configuration not stated)	-3	4	4	.	1	0
CCNc1nc(N)c([N+](=O)[O-])c(Nc2cccc(Cl)c2)n1	-2	-3	.	.	0	-5
O=C(O)C1CCCN1C(=O)c1cccc(Cl)c1 (configuration not stated)	4	2	2	.	2	-3
C[C@H](CO)N1C[C@H](C)[C@H](CN(C)C(=O)OCc2ccccc2)OCc2cnnn2CCCC1=O	-3	3	-1	-3	24*	4
C[C@@H]1CCCCO[C@H](CN(C)C(=O)C2CCCCC2)[C@@H](C)CN([C@H](C)CO)C(=O)c2cc(N(C)C)ccc2O1	-3	-3	1	-10	50*	1
CCOC(=O)Cc1csc(SCn2nnc3ccccc3c2=O)n1	-9	-2	0	-2	-2	-2
COC(=O)[C@]12CCCCC=C1N(CCC1=CCCCC1)C(=O)[C@H](CC(=O)NCc1cccc3ccccc13)C2	-2	-2	7	2	21*	6
Oc1ccc(Cl)cc1-c1cc(-c2ccco2)[nH]n1	0	4	26	14	-3	-1
CCCCn1nnnc1C1(C)CCC(=O)N1CCCN1CCOCC1 (configuration not stated)	-2	-6	1	0	22*	8
Cc1ccc(/C=N/NC(=O)CSc2nc3ccccc3n2Cc2ccc(Cl)cc2)o1	2	-2	5	-4	9	-5
CCn1c(COc2ccc(C)cc2)nnc1SCC(=O)Nc1ccccc1-c1ccccc1	-2	-1	4	.	0	0
